# From ChEMBL document CHEMBL3988442, “University of Dundee, Small-Polar-MMV Screening Library” (2021)
# Target: AMP-activated protein kinase, AMPK (Homo sapiens) (UniProt P54646+O43741+P54619+Q9UGJ0+Q9Y478+Q13131+Q9UGI9)
# Experiment: AMP-dependent Kinase enzyme assay. An in vitro enzyme assay that detects ADP turnover that is directly proportional to AMPK activity. This uses naive AMPK that is activated during the assay with MK-8722
# Type: functional
# Parameters: scale not given: direction of the effect not stated beside the values
# Conditions: 30 µM
row,SMILES,Percent Effect [%]
1,COCCNC(=O)c1cnc(C)nc1C,3.33
2,Cc1nc(CNC(=O)Nc2c(C)n[nH]c2C)cs1,-7.09
3,O=C1NCCCN1Cc1nc(-c2ccc(N3CCCCC3)cc2)no1,3.5
4,COc1ccc(CN(C)[C@@H]2COC[C@H]2c2ccc(F)cc2)c(OC)c1,10.5
5,C=Cn1ncc(CN2CCC(c3ncc(Cl)cc3S(C)(=O)=O)CC2)c1C,-0.153
6,O=C(Cn1cnc2ccsc2c1=O)c1ccc2c(c1)OCCO2,-4.28
7,O=C(NCc1cccnc1N1CCCCC1)c1ccc2cc[nH]c2c1,1.26
8,NC(=O)[C@@H]1Cc2ccccc2N1C(=O)C1CC(c2ccccc2)=NO1 (some centres undefined),11.5
9,O=S(=O)(NCCCn1cncn1)c1ccc2c(c1)CCO2,4.51
10,CC(C)(CN1CCC2(CCCNC2)C1)N1CCOCC1 (centres undefined),-0.439
11,COCCNC(=O)NCc1ccc(-n2ccc(C(F)(F)F)n2)cc1,-8.71
12,FC(F)(F)c1nc(NC2CCc3ncnn3C2)c2ccccc2n1 (centres undefined),-0.0839
13,CCC(Nc1ccc(CCN2CCCCC2)cc1)C(N)=O (centres undefined),-12.9
14,Cc1noc(C)c1C(=O)N[C@@H]1CCC[C@@H](Oc2ccccc2)[C@@H]1O,19.1
15,CC(NS(N)(=O)=O)c1ccc(OCc2ccc(F)cc2)cc1 (centres undefined),3.51
16,Cc1nccn1CCN1C(=O)CC2(CCCC2)CC1=O,8.33
17,Cc1ccc2nc(CN3CCCCC3CCn3cccn3)cn2c1 (centres undefined),4.05
18,Cc1nn(C)c(C)c1S(=O)(=O)NCC1(C(N)=O)CCOCC1,0.589
19,CN(Cc1ccncc1)c1cncc(Br)c1,3.2
